About 14,000 (4.5%) of roughly 310,000 compounds showed an effect of 50% or more. Effects have a minus sign here. Only a selection was taken, and strong results are over-represented in it overall.
These compounds were tested against human ether-à-go-go-related gene (hERG) potassium channel (human, UniProt Q12809) (assay: primary screen, population patch clamp on CHO cells stably expressing hERG; higher = less effect of the substance).
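Further: peak tail current of the secondary pulse compared with the same well before compound.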

Chain of human ether-à-go-go-related gene (hERG) potassium channel (Q12809 whole entry, looked up): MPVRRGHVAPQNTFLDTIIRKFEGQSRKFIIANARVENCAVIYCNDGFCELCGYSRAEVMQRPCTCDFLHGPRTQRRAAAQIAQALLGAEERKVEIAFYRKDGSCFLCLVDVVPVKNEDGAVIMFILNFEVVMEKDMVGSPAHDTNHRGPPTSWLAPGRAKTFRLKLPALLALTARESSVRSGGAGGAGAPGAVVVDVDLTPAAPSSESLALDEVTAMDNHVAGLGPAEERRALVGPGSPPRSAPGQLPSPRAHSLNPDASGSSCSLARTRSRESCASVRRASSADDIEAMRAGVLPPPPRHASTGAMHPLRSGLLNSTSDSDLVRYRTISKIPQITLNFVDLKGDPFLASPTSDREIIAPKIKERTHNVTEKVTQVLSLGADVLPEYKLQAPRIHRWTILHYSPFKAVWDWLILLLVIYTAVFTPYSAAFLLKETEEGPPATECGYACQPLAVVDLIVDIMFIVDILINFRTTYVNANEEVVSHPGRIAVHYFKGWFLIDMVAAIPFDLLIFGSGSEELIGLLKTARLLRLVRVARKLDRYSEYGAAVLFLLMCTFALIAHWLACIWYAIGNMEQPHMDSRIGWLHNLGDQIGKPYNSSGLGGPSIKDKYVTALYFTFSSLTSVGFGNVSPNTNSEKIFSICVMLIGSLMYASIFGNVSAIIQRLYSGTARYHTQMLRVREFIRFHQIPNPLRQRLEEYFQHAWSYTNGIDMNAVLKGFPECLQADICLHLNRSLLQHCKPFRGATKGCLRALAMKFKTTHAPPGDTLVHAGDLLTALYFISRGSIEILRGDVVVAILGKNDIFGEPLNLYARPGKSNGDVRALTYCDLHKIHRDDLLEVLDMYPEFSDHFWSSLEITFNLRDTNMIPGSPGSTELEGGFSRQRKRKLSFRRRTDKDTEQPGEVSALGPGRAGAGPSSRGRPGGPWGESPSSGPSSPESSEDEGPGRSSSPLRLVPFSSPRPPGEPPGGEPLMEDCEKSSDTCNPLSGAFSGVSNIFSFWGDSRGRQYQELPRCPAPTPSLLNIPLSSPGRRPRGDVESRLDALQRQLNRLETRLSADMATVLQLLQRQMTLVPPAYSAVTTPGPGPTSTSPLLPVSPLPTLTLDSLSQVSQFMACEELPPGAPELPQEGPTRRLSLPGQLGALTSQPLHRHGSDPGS

| Structure (SMILES) | hERG current change (%, negative = inhibition) at 10uM [%] |
| --- | --- |
| CN(C)c1ccc(/C=C(/NC(=O)c2ccccc2)C(=O)NCCCn2ccnc2)cc1 | 0.277 |
| Cc1cccc(OCCC(=O)Nc2cc(S(=O)(=O)N3CCCCC3)ccc2N2CCOCC2)c1 | 6.71 |
| CCOc1cc2c(cc1OCC)C(c1ccc(OC)cc1)N(c1ccccc1)C(=O)C2 (centres unmarked) | -57.5 |
| COc1ccc(/C=C/C(=O)Oc2ccc(C)cc2)cc1 | -14.4 |
| COC(=O)c1ccccc1NC(=O)N1CCN(S(=O)(=O)c2ccc(Cl)cc2)CC1 | 7.58 |
| O=C(O)CSc1sc(=S)sc1SCC(=O)O | 13.7 |
| O=C(COc1ccccc1Cl)N1CCCC(N2CCN(c3ccc(F)cc3)CC2)C1 (centres unmarked) | -65.8 |
| Cc1ccn2c(=O)c(NC(=O)c3ccc(Br)o3)c(C)nc2c1 | 8.18 |
| Fc1cccc(CNC2CCN(CCc3ccccc3)CC2)c1 | -42.8 |
| COc1ccc(OC)c(S(=O)(=O)N2CCCC(C(=O)NCc3ccco3)C2)c1 (centres unmarked) | -5.29 |
| Cl.N=c1sccn1CC(=O)Nc1cc(Cl)ccc1[N+](=O)[O-] | 2.64 |
| C/C(Cn1nnc2ccccc21)=N/OC(=O)c1c(F)cccc1F | 12.5 |
| COc1cc(CNCCCCO)ccc1OCc1ccccc1F.Cl | -14.2 |
| CCN(CCCNC(=O)c1cc2c(-c3cccc(OC)c3)nn(C)c2s1)Cc1ccccc1 | -68.1 |
| COc1ccc(S(=O)(=O)c2cnc3ccc(OC)cc3c2N2CCC3(CC2)OCCO3)cc1 | -28.5 |
| CC(=O)c1ccc(OC(=O)Cc2cccc3ccccc23)cc1 | 3.13 |
| COc1ccc(-n2c(=S)[nH]c3ncccc3c2=O)cc1 | 7.98 |
| COc1ccccc1P(=O)(c1ccccc1)c1ccccc1 | 15.1 |
| CCOc1cc(CNC2CCCC2)ccc1OCc1ccccc1Cl.Cl | -50.6 |
| Cc1nc(Nc2cccc(C(C)O)c2)c2nnn(Cc3ccc(F)cc3)c2n1 (centres unmarked) | 5.08 |
| O=C1C2C3C=CC(C2C(=O)N1C1CCCCC1)C1C(=O)N(C2CCCCC2)C(=O)C31 (centres unmarked) | 14.7 |
| CCOC(=O)N1CCN(C(=O)C2CCN(S(=O)(=O)c3ccc(Br)s3)CC2)CC1 | -35.2 |

| Structure (SMILES) | hERG current change (%, negative = inhibition) at 10uM [%] |
| --- | --- |
| COc1ccc(S(=O)(=O)N2CCN(CC(=O)NC3CCCC3)CC2)cc1 | 0.823 |
| O=C(Cc1nnc(NC(=O)Nc2ccccc2F)s1)NCc1ccccc1 | 8.98 |
| O=C1N=C(N2CCOCC2)S/C1=C\C=C/c1ccccc1 | -58.2 |
| CCc1ccc(N/C(N)=N/c2nc(CSc3ccccn3)cc(=O)[nH]2)cc1 | 3.29 |
| O=c1cc(/N=C/c2coc3c(ccc4ccccc43)c2=O)[nH]c(=S)[nH]1 | 11 |
| CN1C(=O)C(CC(=O)O)S/C1=N\N=C\c1ccc(O)cc1O (centres unmarked) | 6.03 |
| O=C(CCCSc1nc2ccccc2[nH]1)N1CCN(c2ccc([N+](=O)[O-])cc2)CC1 | -79.9 |
| COc1ccc(OCC(=O)NCCCN2CCOCC2)cc1 | 10.7 |
| COc1ccc(CC(=O)NNS(=O)(=O)c2ccc(F)cc2)cc1OC | 0.969 |
| CCOC(=O)N1CCC(NC(=O)c2cc(S(=O)(=O)N3CCC4(CC3)OCCO4)ccc2F)CC1 | -6.9 |
| COc1ccccc1N1CCN(c2cc(N3CCCC3)nc(C)n2)CC1 | -65.3 |
| Cc1ccc(-c2nc(CN3CCCCC3c3cccc(F)c3)c(C)o2)o1 (centres unmarked) | 44.7 |
| CC(C)=C1C2CCC1C1C(=O)N(NC(=O)c3ccco3)C(=O)C21 (centres unmarked) | -4.72 |
| CCN(CCNC(=O)C1CCN(S(=O)(=O)c2c(C)noc2C)CC1)c1ccccc1 | -1.06 |
| C=CCn1c(SCC(=O)N2CCc3ccccc3C2)nc2sc(CC)cc2c1=O | -34.5 |
| CC(C)c1ccc2oc(=O)cc(CN3CCCCC3)c2c1 | -12.8 |
| CC(C(=O)Nc1ccccc1Br)c1ccc([N+](=O)[O-])cc1 (centres unmarked) | -35.5 |
| O=C(NCc1ccccc1Cl)c1cccc(NC2=NC3CS(=O)(=O)CC3S2)c1 (centres unmarked) | 13.1 |
| COc1ccc(C2CC(=O)C(C=NCCN3CCN(C(=S)Nc4ccccc4)CC3)=C(O)C2)cc1 (centres unmarked) | -32.8 |
| COc1cc(C(CCN2CCCCC2)c2c(OC)cc(OC)c3c(C)cc(=O)oc23)cc(OC)c1OC (centres unmarked) | -99.6 |
| COc1cccc(-c2ccc3ncnc(NCc4cccc(C)c4)c3c2)c1 | -0.57 |
| Cc1ccc(N2C(=O)CC(Cc3cccc(C)c3)C2=O)cc1 (centres unmarked) | 9.39 |

| Structure (SMILES) | hERG current change (%, negative = inhibition) at 10uM [%] |
| --- | --- |
| CCNc1nc(NCC)nc(SCCOC(=O)c2ccccc2)n1 | -39.4 |
| N#Cc1cccnc1N1CCN(C(=O)c2cccs2)CC1 | -1.7 |
| CCOC(=O)Nc1ccc(S(=O)(=O)Nc2cc(C)on2)cc1 | 6.84 |
| O=[N+]([O-])c1ccc(NCCNS(=O)(=O)c2ccccc2)cc1 | -38.9 |
| Cc1cc(C(=O)Nc2ccc3ccccc3c2)c(C)o1 | 6.68 |
| CCOc1cc(NC(=S)NCC(C)C)c(OCC)cc1NC(=O)c1cccs1 | 13.2 |
| c1ccc(CNc2ncnc3sc4c(c23)CCC4)nc1 | -19.8 |
| CCN1CCN(CCCN(Cc2ccco2)C(=S)Nc2cccc(Cl)c2C)CC1 | -61.2 |
| O=C(COC(=O)CCc1c[nH]c2ccccc12)Nc1ccccc1C(F)(F)F | -5.09 |
| O=C(c1ccco1)N1CCN(S(=O)(=O)c2ccc(Cl)cc2)CC1 | 2.47 |
| COc1ccc(CCNC(=O)C2CCN(C(=O)c3ccccc3)CC2)cc1 | 2.13 |
| COc1ccc(Cc2noc(CN(C)CCc3ccccc3)n2)cc1OC | 7.3 |
| Cc1ccccc1C(OCC(O)CN1CCCCC1CCO)c1ccccc1 (centres unmarked) | -61.6 |
| COc1ccc(NC(=O)[C@H](NC(=O)[C@@H]2Cc3ccccc3CN2)c2ccccc2)cc1 | -50.3 |
| CCC(=O)Nc1cccc(C(=O)/C=C/c2ccccc2)c1 | -37 |
| CCOC(=O)c1c(NC(=O)Cc2ccccc2)sc2c1CC(C)(C)NC2(C)C | -52 |
| Cc1nc2c3cc(Cl)ccc3n(CCN3CCOCC3)c2s1 | -52.2 |
| CSc1ccccc1OCc1cc(C(=O)N(C)C(C)c2ccccn2)no1 (centres unmarked) | -10.6 |
| COC(=O)C1=NNC2(c3ccc(C)cc3)C(=O)N(c3ccc(C)cc3)C(=O)C12 (centres unmarked) | 16.5 |
| CCOC(=O)c1c(-n2c(C)cc(/C=C3/C(=O)NC(=O)N(CC)C3=O)c2C)sc2c1CCCC2 | 2.36 |
| Cc1ccc(-n2nnnc2-c2cnc(N3CCCC3)nc2C(F)(F)F)cc1 | -9.95 |
